Screening results from PubChem BioAssay.
TrxR1 inh: inhibitors of rat thioredoxin reductase 1; O89049; recombinant rTrxR1, NADPH fluorescence consumption, selenite substrate; Potency, µM (doses to about 114 µM), inactives show at the top dose activity change, negative = inhibition, usual class: inhibitors; hit rate 1% among 390,000; AID 588453; further: on the % scale 0 is the no-effect control and ±100 the full control effect; nearly all actives have a fitted effect of over 65% in size
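Rat TrxR1 (90 nM in the dispensed reagent) was pre-reduced with 400 uM NADPH for 5 min at room temperature, then incubated with compound for 15 min. After 400 uM selenite was added, NADPH fluorescence (Ex 340/Em 450 nm) was followed for 8 min.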
GLP1R inv ag: acts as inverse agonist at human GLP-1 receptor; HEK293 GLP-1R CRE-luciferase, luminescence, 24 h; GLP-1R form is constitutively active; Potency, µM (series often up to 38.3 µM), inactives show at the highest dose activity change, negative = inhibition, actives largely listed as inhibitors; AID 624417; hit rate 1.6% among 410,000; further: on the % scale 0 is the no-effect control and ±100 the full control effect; nearly all actives have a fitted effect of over 55% in size
Target sequence (P43220 whole entry, looked up): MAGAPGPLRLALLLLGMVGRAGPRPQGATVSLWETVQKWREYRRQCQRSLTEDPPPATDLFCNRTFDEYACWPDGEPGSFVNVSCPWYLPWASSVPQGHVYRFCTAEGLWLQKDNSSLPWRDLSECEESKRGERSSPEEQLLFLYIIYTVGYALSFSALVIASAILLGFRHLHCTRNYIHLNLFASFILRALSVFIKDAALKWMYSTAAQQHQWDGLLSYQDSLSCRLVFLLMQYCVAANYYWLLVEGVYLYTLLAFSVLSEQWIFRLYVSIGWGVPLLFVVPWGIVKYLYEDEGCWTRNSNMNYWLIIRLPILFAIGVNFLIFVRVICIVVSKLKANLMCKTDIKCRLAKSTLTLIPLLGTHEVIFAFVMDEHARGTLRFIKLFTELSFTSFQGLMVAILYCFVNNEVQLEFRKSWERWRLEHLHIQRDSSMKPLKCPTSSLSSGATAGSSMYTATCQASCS
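Constitutively active GLP-1R drives a cAMP-responsive luciferase in stably transfected HEK293 cells; test compounds are added after overnight (12 h) attachment and left 24 hr, and signal loss in luminescence marks inhibition.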
TrxR1 substrate: substrates of rat thioredoxin reductase 1 | purified TrxR1 substrate turnover, NADPH consumption readout | O89049 | hit rate 0.01% among 390,000 | Potency, µM (top dose mostly 114 µM), for inactives: at the highest dose activity change, negative = substrate turnover; further: on the % scale 0 is the no-effect control and ±100 the full control effect; nearly all actives have a fitted effect of over 50% in size
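Rat TrxR1, dispensed at 90 nM, was prereduced with 400 uM NADPH (final) for 5 min at ~22 deg C, then incubated with compound 15 min before 400 uM selenite. A first-read NADPH fluorescence drop versus no-compound background flagged substrates.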
GLP-1R agonist: agonists of human GLP-1 receptor. HEK293 GLP-1R CRE-luciferase, luminescence, 4-6 h; cells express a hypersensitive GLP-1R form. Potency, µM (series often up to 45.6 µM), without a hit: top-dose activation, most hits filed as activators. hit rate 0.007% among 380,000; further: % of control where 0% means no effect
mIDH1 inhibitor: human IDH1 R132H inhibition. Potency, µM (titrated, usually from 76.6 µM), without a hit: at the top dose activity change, negative = inhibition, hits mostly inhibitors. O75874. IDH1-R132H enzyme, NADPH consumption, diaphorase/resazurin fluorescence. hit rate 0.093% among 390,000. AID 602179; further: on the % scale 0 is the no-effect control and ±100 the full control effect; nearly all actives have a fitted effect of over 65% in size
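IDH1-R132H (0.5 ug/mL) preincubated 30 min with compound, then NADPH (0.016 mM) and alpha-KG (2 mM) added; 80 min at RT, pH 7.5. Remaining NADPH coupled via diaphorase/resazurin to fluorescence (540/590 nm); concentration-response curves normalized to no-enzyme control.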
HEK293 tox: cytotoxicity counter-screen for GLP-1 receptor inverse agonists; Potency, µM (highest dose often 38.3 µM), without a hit: top-dose activity change, negative = inhibition, usual class: inhibitors; hit rate 0.13% among 410,000; HEK293 cAMP-luciferase reporter cells, luminescence, 24 h;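 further: loss of luciferase light is scored as toxicity; on the % scale 0 is the no-effect control and ±100 the full control effect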
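Quantitative HTS format, 1536 wells, 200 cells/uL seeded. Compounds: 23 nL, 24 h, 37 °C. Detection: luciferase reagent, luminescence at 12 min RT; decreased signal taken as cytotoxic.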
An asterisk follows results filed as active; i = inactive; u = inconclusive; x = no result given; [ ] = remark or other dose. This is a sample that favours compounds with a hit; in the whole collection about 2.7% have one here. The call rests on the fitted dose curve; in most records, active means well fitted curve in the direction sought with a large enough effect; inconclusive means small, poorly fitted or top-dose-only effect, or another doubt; inactive means no such curve, though single readings can be large; an effect the other way counts as inactive or inconclusive. Potency means the concentration at half of the fitted maximal effect.

SMILES | TrxR1 inh | GLP1R inv ag | TrxR1 substrate | GLP-1R agonist | mIDH1 inhibitor | HEK293 tox
COc1ccc(-c2cc(C(=O)O)c3c(C)nn(-c4ccccn4)c3n2)cc1 | -49.9% | 2.3% | 82.9%[57.1 µM] | -4.3% | 1.0% | -7.6%
Nc1c(C(=O)NCc2ccccc2)nnn1Cc1cccc(Br)c1 | 2.5% | u | -3.3% | x | -12.0% | u
CC(N=Cc1cccc(O)c1O)c1ccccc1 (configuration not stated) | 39.8µM* | 22.6% | -11.5% | -2.1% | 6.7% | -20.0%
Cc1ccc(S(=O)(=O)N2CCN(c3nc(-c4cncnc4)nc4ccccc34)CC2)cc1 | 17.2% | x | -2.2% | x | x | x
S=C(c1ccc2c(c1)OCO2)N1CCN(c2cccc(Cl)c2)CC1 | 7.6%[2.29 µM] | u | 3.4%[2.29 µM] | 11.7% | -9.1% | u
O=C(N/N=C/c1ccc(-c2ccccc2[N+](=O)[O-])o1)c1cccnc1 | 50.1µM* | 0.7% | -13.5% | 30.1% | 16.1% | -16.2%
Cc1ccc(C)c(N(C(=O)c2nsc(Cl)c2Cl)C(C(=O)NC2CCCC2)c2ccc(O)cc2)c1 (configuration not stated) | 10.5%[57.1 µM] | 5.62µM* | -0.2%[57.1 µM] | 0.4% | -6.3% | 8.9%
CN(C)c1ccc(N=Cc2cccc3ccccc23)cc1 | u | x | -11.0% | x | x | x
CC(C)c1ccc(CCNC(=O)c2ccc([N+](=O)[O-])cc2)cc1 | 14.1% | 3.55µM* | 4.7% | 13.4% | 1.7% | -15.6%
CCOc1ccc(NC(=O)CNc2cccc(S(=O)(=O)N3CCCCCC3)c2)cc1OCC | 22.1% | 10µM* | -5.4% | 2.8% | -4.0% | -21.2%
COc1ccc(C)cc1NC(=O)C(=O)NCCc1csc(-c2ccc(C)cc2)n1 | 15.6%[57.1 µM] | 10.8% | 4.4%[57.1 µM] | x | -7.3% | -7.6%
Cc1cccc(C)c1NC(=O)C(CCc1ccccc1)N1CCC(c2ccccc2)CC1 (configuration not stated) | x | -12.4% | x | x | x | -3.0%
O=C(/C=C/c1cccc([N+](=O)[O-])c1)NCCSCc1ccc(Cl)cc1 | 14.8%[11.4 µM] | 10µM* | 8.9%[57.1 µM] | 12.2% | 5.9% | -20.1%
O=C(CCl)N1N=C(c2cccs2)CC1c1ccco1 (configuration not stated) | 14.1µM* | -17.5%[0.307 µM] | -10.0% | -18.9% | -3.8% | -11.3%[0.307 µM]
N=C1/C(=C/c2coc3ccccc3c2=O)C(=O)N=C2SC(c3ccco3)=NN12 | 50.1µM* | 0.4% | -12.9% | 2.1% | -12.0% | -18.3%
Cc1cc2ncc(-c3ncc(C(F)(F)F)cc3Cl)cn2n1 | 362.6% | 5.01µM* | 386.8% | -22.2% | 3.8% | 12.0%
CCOc1ccc(-n2c(/C=C/c3cccc(F)c3)nc3cc(OC)c(OC)cc3c2=O)cc1 | -14.8%[57.1 µM] | 33.2% | -1.3%[57.1 µM] | x | 13.1% | -10.0%
CCN(C(=O)COC(=O)/C=C/c1ccco1)c1c(N)n(Cc2ccccc2)c(=O)[nH]c1=O | 50.1µM* | 8.2% | -2.0% | 2.8% | -10.6% | 10.3%
COCC(=O)Nc1nc2ccccc2s1 | -5.4% | 9.4% | 0.3% | 3.9% | 1.9% | -11.5%
O=C(Nc1nc(-c2ccc(Cl)cc2Cl)cs1)c1ccc(OCC2CCCO2)cc1 (configuration not stated) | 18.7%[57.1 µM] | 7.08µM* | 8.3%[57.1 µM] | 4.7% | 2.1% | -1.1%
O=[N+]([O-])/C=C\c1ccc(N2CCOCC2)cc1 | u | 11.2µM* | -1.6%[57.1 µM] | -6.7% | -10.8% | u
CCn1c(=O)cc(SCC(=O)NCC2CCCO2)c2ccccc21 (configuration not stated) | 14.7% | 6.1% | 11.9% | -2.5% | 2.6% | 1.6%
Cc1c(NC(=O)Nc2ccc(Br)cc2F)sc2nc3n(c(=O)c12)CCC(C)CC3 (configuration not stated) | 28.7% | -1.4% | 2.2% | x | -10.4% | 8.3%
Cc1ccc2oc3c(c(=O)c2c1)C(c1ccc(F)cc1)N(Cc1ccc2c(c1)OCO2)C3=O (configuration not stated) | 23.5% | 7.3% | -1.7% | x | -4.2% | 0.9%
Cc1c(C)c2c(OCC(=O)N3CCC(C(=O)NCC(C)C)CC3)cc3c(c2oc1=O)CCC(C)(C)O3 | -4.5% | 11.8% | 187.6% | 3.5% | -9.9% | -13.2%
CCc1ccc(C(C)NC(=O)C2(C)CC2(Br)Br)cc1 (configuration not stated) | 0.4% | 10µM* | -6.5% | -8.3% | 0.0% | -7.2%
